Data taken from PubChem BioAssay (EPA / NIEHS).
The source made the active and inactive calls. The calls were made as follows: active = hit-call score of the fitted dose curve at least 0.9, where 1 is the maximum; inactive = score below 0.9.

What was measured:
[1] = read-out: Cyclin D2 (CCND2), CCND2 (gene 894); assay: LTEA_HepaRG_CCND2: Life Technologies and Expression Analysis (LTEA) Assay for Cyclin D2 (CCND2) using HepaRG (AID 2283449); details: mRNA level, 48 h; actives raise or lower the signal;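 also: CCND2 transcript measured by TaqMan qRT-PCR and normalised to three housekeeping genes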
Procedure, shortened: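 HepaRG, 48 h dosing, 8-pt half-log curve from 100 uM, 0.5% DMSO; duplicate wells. Readout: CCND2 transcript by microfluidic qRT-PCR, housekeeping-normalised; bidirectional fit vs DMSO baseline.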

[2] = read-out: Cyclin Dependent Kinase Inhibitor 1A (CDKN1A), CDKN1A (gene 1026); assay: LTEA_HepaRG_CDKN1A: Life Technologies and Expression Analysis (LTEA) Assay for Cyclin Dependent Kinase Inhibitor 1A (CDKN1A) using HepaRG (AID 2283450); details: mRNA level, 48 h; actives raise or lower the signal
Procedure, shortened: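 Expression quantified by Fluidigm qRT-PCR with ACTB, GAPDH and POLR2A normalization, fitted bidirectionally against 0.5% DMSO. Cells: HepaRG, plated 48 h then treated 48 h in serum-free induction medium, top concentration 100 uM with half-log dilutions.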

[3] = read-out: Cyclin D1 (CCND1), CCND1 (gene 595); assay: LTEA_HepaRG_CCND1: Life Technologies and Expression Analysis (LTEA) Assay for Cyclin D1 (CCND1) using HepaRG (AID 2283451); details: mRNA level, 48 h; actives raise or lower the signal;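 as to AC50: differentiated human HepaRG liver cells in serum-free induction medium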
Procedure, shortened: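 Expression of CCND1 was quantified by qRT-PCR on Fluidigm arrays using ACTB, GAPDH and POLR2A as reference genes. HepaRG cultures, plated 48 h beforehand, were dosed for 48 h at up to 100 uM (half-log, 8 points) in 0.5% DMSO.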

[4] = read-out: catalase (CAT), CAT (gene 847); assay: LTEA_HepaRG_CAT: Life Technologies and Expression Analysis (LTEA) Assay for catalase (CAT) using HepaRG (AID 2283452); details: mRNA level, 48 h; actives raise or lower the signal
Procedure, shortened: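 HepaRG cells in serum-free induction medium, 0.5% DMSO vehicle, exposed 48 h in duplicate over 8 half-log concentrations from 100 uM. CAT mRNA measured by qRT-PCR, normalized to ACTB, GAPDH, POLR2A; bidirectional fit versus DMSO.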

[5] = read-out: flavin-containing dimethylaniline monooxygenases 3 (FMO3), FMO3 (gene 2328); assay: LTEA_HepaRG_FMO3: Life Technologies and Expression Analysis (LTEA) Assay for flavin-containing dimethylaniline monooxygenases 3 (FMO3) using HepaRG (AID 2283453); details: mRNA level, 48 h; actives raise or lower the signal
Procedure, shortened: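 FMO3 transcript quantified by TaqMan qRT-PCR against three housekeeping genes after 48 h chemical exposure of HepaRG cells. Eight-point half-log series, top 100 uM, 0.5% DMSO vehicle; phenobarbital 1mM induction control; up- or down-regulation fitted.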

[6] = read-out: CFLAR gene, CFLAR (gene 8837); assay: LTEA_HepaRG_CFLAR: Life Technologies and Expression Analysis (LTEA) Assay for CFLAR gene using HepaRG (AID 2283455); details: mRNA level, 48 h; actives raise or lower the signal
Procedure, shortened: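 qRT-PCR read-out (Fluidigm/TaqMan) of CFLAR mRNA, normalized to three housekeeping genes, in differentiated human HepaRG cells after 48 h chemical exposure; 8-point half-log series from 100 uM in 0.5% DMSO; bidirectional curve fitting versus DMSO.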

[7] = read-out: Forkhead box O1 (FOXO1), FOXO1 (gene 2308); assay: LTEA_HepaRG_FOXO1: Life Technologies and Expression Analysis (LTEA) Assay for Forkhead box O1 (FOXO1) using HepaRG (AID 2283456); details: mRNA level, 48 h; actives raise or lower the signal
Procedure, shortened: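 HepaRG, 48 h exposure, 8-pt half-log series from 100 uM in 0.5% DMSO, duplicates; Fluidigm qRT-PCR mRNA, housekeeping-normalised; bidirectional fit vs DMSO baseline.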

[8] = read-out: growth arrest and DNA damage 45 (GADD45A), GADD45A (gene 1647); assay: LTEA_HepaRG_GADD45A: Life Technologies and Expression Analysis (LTEA) Assay for growth arrest and DNA damage 45 (GADD45A) using HepaRG (AID 2283458); details: mRNA level, 48 h; actives raise or lower the signal
Procedure, shortened: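 GADD45A expression was measured by TaqMan qRT-PCR against three housekeeping genes (ACTB, GAPDH, POLR2A) after 48 h treatment of HepaRG cells. Eight-point half-log series up to 100 uM in 0.5% DMSO, run in duplicate.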

[9] = read-out: Forkhead box O3 (FOXO3), FOXO3 (gene 2309); assay: LTEA_HepaRG_FOXO3: Life Technologies and Expression Analysis (LTEA) Assay for Forkhead box O3 (FOXO3) using HepaRG (AID 2283459); details: mRNA level, 48 h; actives raise or lower the signal
Procedure, shortened: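 qRT-PCR readout of FOXO3 transcript, normalized to three housekeeping genes (ACTB, GAPDH, POLR2A); gain or loss fitted against 0.5% DMSO vehicle. HepaRG cells, 48 h chemical exposure, 8-point half-log series, top 100 uM.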

[10] = read-out: ABC Transporter (ABCB1), ABCB1 (gene 5243); assay: LTEA_HepaRG_ABCB1: Life Technologies and Expression Analysis (LTEA) Assay for ABC Transporter (ABCB1) using HepaRG (AID 2283460); details: mRNA level, 48 h; actives raise or lower the signal
Procedure, shortened: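 HepaRG, 48 h exposure, 8-pt half-log series from 100 uM, 0.5% DMSO vehicle, duplicates. Readout: ABCB1 transcript by Fluidigm TaqMan qRT-PCR, housekeeping-normalized; bidirectional curve fit vs DMSO baseline.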

[11] = read-out: growth arrest and DNA damage 45 (GADD45B), GADD45B (gene 4616); assay: LTEA_HepaRG_GADD45B: Life Technologies and Expression Analysis (LTEA) Assay for growth arrest and DNA damage 45 (GADD45B) using HepaRG (AID 2283461); details: mRNA level, 48 h; actives raise or lower the signal
Procedure, shortened: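 Transcript level quantified by Fluidigm TaqMan qRT-PCR with three housekeeping genes for normalization, analyzed for up- or down-regulation against 0.5% DMSO. HepaRG cultures dosed 48 h at eight half-log concentrations up to 100 uM, duplicates.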

[12] = read-out: ABC Transporter (ABCC3), ABCC3 (gene 8714); assay: LTEA_HepaRG_ABCC3: Life Technologies and Expression Analysis (LTEA) Assay for ABC Transporter (ABCC3) using HepaRG (AID 2283462); details: mRNA level, 48 h; actives raise or lower the signal
Procedure, shortened: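 Transcript level by TaqMan qRT-PCR, normalised to three housekeeping genes, fitted in both directions relative to vehicle. Chemicals tested in duplicate at eight half-log concentrations up to 100 uM for 48 h on HepaRG cells (0.5% DMSO).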

[13] = read-out: ABC Transporter (ABCB11), ABCB11 (gene 8647); assay: LTEA_HepaRG_ABCB11: Life Technologies and Expression Analysis (LTEA) Assay for ABC Transporter (ABCB11) using HepaRG (AID 2283463); details: mRNA level, 48 h; actives raise or lower the signal
Procedure, shortened: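 HepaRG, 48 h exposure, 8-pt half-log CRC top 100 uM, 0.5% DMSO vehicle, duplicates. Readout: TaqMan qRT-PCR of ABCB11 mRNA, housekeeping-normalized (ACTB/GAPDH/POLR2A). Bidirectional fit vs DMSO baseline.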

[14] = read-out: ABC Transporter (ABCC2), ABCC2 (gene 1244); assay: LTEA_HepaRG_ABCC2: Life Technologies and Expression Analysis (LTEA) Assay for ABC Transporter (ABCC2) using HepaRG (AID 2283464); details: mRNA level, 48 h; actives raise or lower the signal
Procedure, shortened: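 Endpoint is ABCC2 transcript level from qRT-PCR, normalized to three housekeeping genes and fitted bidirectionally relative to DMSO. Human HepaRG cells received test chemical for 48 h at up to 100 uM (8 points, half-log steps, 0.5% DMSO), duplicate wells.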

[15] = read-out: Broad substrate specificity ATP-binding cassette transporter ABCG2 (Homo sapiens) (UniProt Q9UNQ0); assay: LTEA_HepaRG_ABCG2: Life Technologies and Expression Analysis (LTEA) Assay for ABC Transporter (ABCG2) using HepaRG (AID 2283465); details: mRNA level, 48 h; actives raise or lower the signal
Procedure, shortened: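 HepaRG, 48 h exposure, 8-pt half-log series from 100 uM, 0.5% DMSO vehicle, duplicates. Readout: ABCG2 transcript by qRT-PCR (Fluidigm array), housekeeping-normalized; bidirectional curve fit relative to DMSO baseline.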

[16] = read-out: ATP-citrate lyase (ACLY), ACLY (gene 47); assay: LTEA_HepaRG_ACLY: Life Technologies and Expression Analysis (LTEA) Assay for ATP-citrate lyase (ACLY) using HepaRG (AID 2283466); details: mRNA level, 48 h; actives raise or lower the signal
Procedure, shortened: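 qRT-PCR readout of ACLY transcript after 48 h chemical treatment of HepaRG cells; expression normalized to three housekeeping genes. Eight-point half-log series, highest 100 uM, 0.5% DMSO vehicle. Gain or loss fitted against DMSO baseline.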

[17] = read-out: Peroxisomal acyl-coenzyme A oxidase 1 (ACOX1) gene, ACOX1 (gene 51); assay: LTEA_HepaRG_ACOX1: Life Technologies and Expression Analysis (LTEA) Assay for Peroxisomal acyl-coenzyme A oxidase 1 (ACOX1) gene using HepaRG (AID 2283467); details: mRNA level, 48 h; actives raise or lower the signal
Procedure, shortened: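 HepaRG, 48 h chemical exposure, 8-pt half-log series from 100 uM top, 0.5% DMSO vehicle, duplicates. Readout: ACOX1 mRNA by Fluidigm qRT-PCR, housekeeping-normalized; bidirectional fit vs DMSO baseline.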

[18] = read-out: Alkaline Phosphatase, Placental (ALPP) gene, ALPP (gene 250); assay: LTEA_HepaRG_ALPP: Life Technologies and Expression Analysis (LTEA) Assay for Alkaline Phosphatase, Placental (ALPP) gene using HepaRG (AID 2283468); details: mRNA level, 48 h; actives raise or lower the signal;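 as to AC50: differentiated human HepaRG liver cells in serum-free induction medium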
Procedure, shortened: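 ALPP transcript level, measured by qRT-PCR and normalized to three housekeeping genes (ACTB, GAPDH, POLR2A), after 48 h dosing of differentiated HepaRG in serum-free induction medium. Top concentration 100 uM with half-log dilutions (8 points, 0.5% DMSO, duplicates); bidirectional fitting relative to DMSO.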

[19] = read-out: Cytochrome P450 (CYP1A1), CYP1A1 (gene 1543); assay: LTEA_HepaRG_CYP1A1: Life Technologies and Expression Analysis (LTEA) Assay for Cytochrome P450 (CYP1A1) using HepaRG (AID 2283454); details: mRNA level, 48 h; actives raise or lower the signal
Procedure, shortened: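 CYP1A1 transcript levels measured by Fluidigm qRT-PCR against three housekeeping genes, 48 h after chemical dosing of human HepaRG cells (highest concentration 100 uM, half-log steps, 0.5% DMSO vehicle). Gain or loss of signal fitted relative to DMSO.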

[20] = CEETOX_H295R_TESTO: CeeTox H295R High-throughput Steroidogenesis Assay for Testosterone (TESTO) (AID 2283457); details: actives raise or lower the signal
Procedure, shortened: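 Testosterone secreted into the medium over 48 h by H295R cells (maximum passage 10) was quantified by LC-MS/MS after MTBE extraction. Fitted in both directions against DMSO, with concentrations diluted until MTT viability was ≥70%.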

Measured: AC50

Sequence of Broad substrate specificity ATP-binding cassette transporter ABCG2 (Homo sapiens) (Q9UNQ0 whole entry, looked up): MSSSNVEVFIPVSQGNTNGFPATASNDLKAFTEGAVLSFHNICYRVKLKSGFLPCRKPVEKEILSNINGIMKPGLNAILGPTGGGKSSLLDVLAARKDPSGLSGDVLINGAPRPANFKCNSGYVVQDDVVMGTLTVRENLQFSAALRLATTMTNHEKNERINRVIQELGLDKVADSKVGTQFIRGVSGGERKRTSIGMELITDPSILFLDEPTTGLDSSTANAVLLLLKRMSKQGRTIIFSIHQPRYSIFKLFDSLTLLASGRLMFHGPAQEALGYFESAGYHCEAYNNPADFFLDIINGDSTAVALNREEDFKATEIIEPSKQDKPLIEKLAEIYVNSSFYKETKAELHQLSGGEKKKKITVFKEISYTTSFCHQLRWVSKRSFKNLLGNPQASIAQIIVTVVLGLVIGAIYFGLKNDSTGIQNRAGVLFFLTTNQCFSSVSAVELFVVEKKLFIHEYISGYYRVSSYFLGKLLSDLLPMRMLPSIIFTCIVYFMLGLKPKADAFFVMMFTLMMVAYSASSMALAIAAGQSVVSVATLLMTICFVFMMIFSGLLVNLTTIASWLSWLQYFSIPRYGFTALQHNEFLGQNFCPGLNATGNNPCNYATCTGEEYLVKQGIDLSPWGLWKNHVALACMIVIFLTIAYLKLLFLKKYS

Oc1ccccc1-c1ccccc1
not listed: [19] | [20]
inactive: all other assays above

OC(c1ccc(Cl)cc1)(c1cncnc1)c1ccccc1Cl (stereo not drawn)
active: [2] 70.5 µM | [3] 50 µM | [4] 87.6 µM | [19] 13 µM | [7] 79 µM | [8] 72.4 µM | [10] 28.5 µM | [11] 66.2 µM | [13] 89.4 µM | [14] 2.46 µM | [16] 12.6 µM | [17] 92.8 µM | [18] 61.5 µM
inactive: [1] | [6] | [9] | [12] | [15]

CCCCC(CC)COC(=O)c1ccccc1C(=O)OCC(CC)CCCC (stereo not drawn)
active: [19] 34.4 µM
not listed: [5] | [20]
inactive: all other assays above

O=C(O)COc1nc(Cl)c(Cl)cc1Cl
active: [19] 51 µM | [13] 23.2 µM
not listed: [5] | [20]
inactive: all other assays above

CCNc1nc(Cl)nc(NC(C)C)n1
active: [19] 40.5 µM | [10] 21.2 µM
not listed: [5] | [20]
inactive: all other assays above

CC1=C(C(=O)Nc2ccccc2)SCCO1
active: [3] 50 µM | [4] 12.8 µM | [6] 50 µM | [9] 50 µM | [11] 50 µM | [13] 50 µM
not listed: [5] | [19]
inactive: all other assays above
